The values that follow come from PubChem BioAssay AID504832 (National Center for Advancing Translational Sciences (NCATS), 2011).

Molecules are shown by their SMILES. The campaign covered roughly 310,000 compounds. About 18,000 (5.8%) were called active. Roughly 22% stayed inconclusive and do not appear here. For the sample, actives were picked, then their nearest neighbours and some compounds at random. Unmarked numbers belong to inactive results. The call rests on the fitted dose curve; in most records, active means well fitted inhibition curve with a large enough effect; inconclusive means small, poorly fitted or top-dose-only effect, or another doubt; inactive means no such curve, though single readings can be large or run the other way.
On the % scale 0 is the no-effect control and ±100 the full control effect; potency means the concentration at half of the fitted maximal effect.

This assay in a line: Primary qHTS for delayed death inhibitors of the malarial parasite plastid, 48 hour incubation. The note with it: P. falciparum luciferase growth in erythrocytes; series mostly up to 28.7 µM; activity change, negative = inhibition: at the top concentration. In a few lines: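 Luciferase-expressing P. falciparum in infected erythrocytes (2% hematocrit, 0.1% parasitemia final) in RPMI 1640/0.5% Albumax were exposed to compound for 48 hours at 37 C, 5% CO2; growth read as luminescence.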
A general note: Quantitative high-throughput screening tests each substance at several concentrations.
Consider `Cc1ccnc(NC(=O)CCNS(=O)(=O)c2ccc(C)c(C)c2)c1`, for which the “activity change, negative = inhibition” value was 277%. Regarding `O/N=C(\C[n+]1ccccc1)c1ccc(Br)cc1`, the activity change, negative = inhibition is -29.6% [at 0.00184 µM]. For `O=C(O)c1c(NC(=O)N2CCCC2)sc2c1CCCC2`, the activity change, negative = inhibition was 0.211% [at 0.00184 µM]. The same measure, in the same setting: with `Cc1cccc(NC(=O)Cn2cc(C(=O)c3ccco3)c3ccccc32)c1` the figure was 4.36%. Regarding `Cc1cccc(C)c1Nc1c(-c2ccccc2O)nc2ncccn12`, the Potency was 2.94 µM (active). Consider `Cc1ccc(-c2nc(CS(=O)(=O)CC(=O)NCc3ccc4c(c3)OCO4)c(C)o2)cc1`, for which the “activity change, negative = inhibition” value is 2.89%. Consider `CCN(CC)C(=O)Oc1ccc(Br)cc1C(=O)Nc1ccc(F)c(Cl)c1`, for which the Potency was 9.28 µM (active). Regarding `Cc1cc2c(cc1C)N(Cc1ccccc1)C1=NCCCN12`, the Potency is 11.7 µM (active). `CC(Sc1ncnc2c1cnn2-c1ccccc1)C(=O)Nc1ccc(N2CCOCC2)cc1` (stereo unspecified): the “activity change, negative = inhibition” value was 30.4%. Still for that read-out and setting: then `Cc1cc(C)cc(N(CCC#N)C(=O)CN2C(=O)NC3(CCCC3)C2=O)c1`, with 17%. Still for that read-out and setting: then `COc1ccc(OC)c(NC(=O)c2ccc3c(c2)C(=O)N(c2ccc(OC(C)=O)cc2)C3=O)c1`, with 0.907% [at 0.00184 µM]; and `O=C(CCNC(=O)c1ccccc1Cl)NCc1ccco1`, with -17.4%; and `CC(=O)Oc1cccc(N2C(=O)CC(Nc3ccc(N4CCOCC4)cc3)C2=O)c1` (stereo unspecified), with 16%. The same measure, in the same setting: then `COc1ccc(NC(=O)CCCC2CCCCC2)c(OC)c1`, with 107%; and `COc1cc(-c2c(-c3ccc4c(c3)OCO4)noc2C)ccc1F`, with -12.7%.

Consider `O=C(c1cccs1)N(Cc1cc2ccccc2[nH]c1=O)CC1CCCO1` (stereo unspecified), for which the “activity change, negative = inhibition” value is -2.84%. On the same count and under the same terms, then `Cc1c(OC(C)C(=O)NCC2CCC(C(=O)O)CC2)ccc2c1oc(=O)c1ccccc12` (stereo unspecified), with -28%. For the compound `O=C(/C=C/c1ccc(Cl)cc1Cl)NCc1ccco1`, the Potency was 11.7 µM (active).

Take `CCC(=O)N(CCc1ccccc1)Cc1cc2cc(C)ccc2[nH]c1=O`: the “activity change, negative = inhibition” value is 83.4%. Same read-out and setting: then `CNC(=O)c1sc(NCc2ccccc2OC)nc1C`, with 12.4%; and `COc1ccc(N(Cc2cc3ccc(C)cc3[nH]c2=O)S(=O)(=O)c2ccccc2)cc1`, with -23%. For the compound `COc1ccccc1C(=O)N(Cc1ccc(C)o1)C1CCS(=O)(=O)C1` (stereo unspecified), the “activity change, negative = inhibition” value is 27.3%. The same measure, in the same setting: with `CCc1nn(CC(=O)N2CCN(CC)CC2)c(=O)c2cccn12` the figure was 34.5%; with `CS(=O)(=O)Nc1ccccc1C(=O)OCC(=O)NC1CC1`, -14.3%. Take `CCOC(=O)c1nnn(-c2nonc2-n2cccc2)c1CN1CCC(C(=O)OCC)CC1`: the Potency is 0.185 µM (active). `NC(=O)c1ccc(CN2CCC(Cc3ccccc3)CC2)cc1`: the “activity change, negative = inhibition” value is 5.35%. As for `COc1ccc(-c2nc(SCC(=O)N3CCCC3)n[nH]2)cc1`, the “activity change, negative = inhibition” value is 5.23%. Regarding `COc1ccc2cc1Oc1ccc(cc1)C[C@H]1c3cc(c(OC)cc3CCN1C)Oc1c(O)c(OC)cc3c1[C@H](C2)N(C)CC3`, the Potency is 2.94 µM (active).

As to `CC(C)Oc1ccc(Oc2ccc(C(F)(F)F)cn2)cc1`, the “activity change, negative = inhibition” value was 10.1%. `COc1ccc2[nH]c(=O)c(CN(CC3CCCO3)C(=O)Nc3ccccc3)cc2c1` (stereo unspecified): the “activity change, negative = inhibition” value was 37%. On the same count and under the same terms, then `C=CCn1c(SCC(=O)NCC2CCCO2)nc2sc(C)c(C)c2c1=O` (stereo unspecified), with 11.5%; and `CN(C(=O)CN1C(=O)/C(=C/c2ccc(Cl)cc2)SC1=S)C1CCS(=O)(=O)C1` (stereo unspecified), with -0.4%. For `CC(=O)Oc1cccc(N2C(=O)C3CC=C(Cl)CC3C2=O)c1` (stereo unspecified), the Potency is 11.7 µM (active).

With `Cc1ccc(C(=O)N/C(=C\c2cn(S(=O)(=O)N(C)C)c3ccccc23)C(=O)N2CCCC2)cc1`, the Potency was 10.4 µM (active).

`CCC(=O)N1c2ccc(S(=O)(=O)NCc3ccco3)cc2CC1C` (stereo unspecified): the “activity change, negative = inhibition” value is 44.5%. As to `COC(=O)COc1ccc2c(=O)c(Oc3ccccc3Br)coc2c1`, the “activity change, negative = inhibition” value was 13.4%. Take `O=C1C=C(c2cc(C(F)(F)F)cc(C(F)(F)F)c2)C[C@@H](c2ccc3c(c2)OCO3)C1`: the Potency is 8.28 µM (active).

`Cc1ccc(F)cc1S(=O)(=O)Nc1cccc(C(=O)N2CCCC(C(N)=O)C2)c1` (stereo unspecified): the “activity change, negative = inhibition” value is -20.4%. Still for that read-out and setting: then `Cc1ccc(S(=O)(=O)N(Cc2cc3ccccc3[nH]c2=O)CC2CCCO2)cc1` (stereo unspecified), with 4.58%; and `CCn1ccnc1CN(C)C(=O)c1cc(COc2ccc(Cl)cc2OC)on1`, with 8.14%. Same read-out and setting: with `N#CC1(NC(=O)COC(=O)CSc2ccc(F)cc2)CCCCC1` the figure was 1.97%. Still for that read-out and setting: then `O=[N+]([O-])c1ccc(S(=O)(=O)Nc2cccc(-c3ccc(N4CCCC4)nn3)c2)cc1`, with 17.3%; and `Cc1cccc(C)c1NC(=O)CNC(=O)c1ccc2c(c1)OCCO2`, with -8.84%. `O=C(NCCc1ccc(Cl)cc1)c1cccc(N2CCCC2=O)c1`: the “activity change, negative = inhibition” value is 58.9%. Same read-out and setting: with `CC(C)(C)C(=O)CN1C2=NCCN2c2ccccc21` the figure was 0.643%.

For the compound `CC(C)COC(=O)n1c(=O)oc2ccc(S(=O)(=O)N3CCCCC3)cc21`, the Potency is 10.4 µM (active).

Take `C/C(=N\NC(=O)C1(C)CC1(Br)Br)c1ccc(C)cc1C` (stereo unspecified): the “activity change, negative = inhibition” value is 9.57%. Regarding `CC1=CCC2C(=O)N(c3cccc(C(=O)NC(C)c4ccccc4)c3)C(=O)C2C1` (stereo unspecified), the “activity change, negative = inhibition” value was 6.23%. Same read-out and setting: with `Cc1ccc(Nc2nc(N)nc(CN3CCN(Cc4ccccc4)CC3)n2)cc1Cl` the figure was 6.24%; with `CCC(=O)N(Cc1cc2cc(OC)ccc2[nH]c1=O)c1ccccc1C`, 11.8%; with `C[C@H](OC(=O)n1ccnc1)[C@@H]1O[C@@]2(C)CCC[C@@H]1O2`, 2.35%.
